Compound activity from PubChem.
IMPase cell inh = cell-permeable inhibitors of inositol monophosphatase (IMPase); P97697; CHO-M1 cells, IP1 accumulation, HTRF TR-FRET ratio; inhibition (IP1 accumulation), % at 46.1 µM; 120,000 tested, under 10 active; AID 901; active means well fitted curve in the direction sought with a large enough effect in the signal ratio, not every such curve was filed as active; inconclusive means small, poorly fitted or top-dose-only effect, or a change in a side signal; inactive means no such curve, though single readings can be large or run the other way; the % refers to the signal ratio;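 further: cells stimulated with carbachol in lithium chloride buffer; higher means more IMPase inhibition seen as more IP1 and lower FRET ratio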
Target sequence (P97697 whole entry, looked up): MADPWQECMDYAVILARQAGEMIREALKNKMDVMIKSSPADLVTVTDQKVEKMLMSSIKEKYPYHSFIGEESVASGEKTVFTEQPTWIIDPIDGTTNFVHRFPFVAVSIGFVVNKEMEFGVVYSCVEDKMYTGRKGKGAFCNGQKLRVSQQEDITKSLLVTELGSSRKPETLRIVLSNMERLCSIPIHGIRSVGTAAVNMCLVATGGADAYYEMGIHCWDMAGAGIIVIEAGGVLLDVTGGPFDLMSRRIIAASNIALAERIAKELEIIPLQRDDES
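In this qHTS, compounds (final up to 46 uM) act on CHO-M1 cells that are then activated through the M1 receptor with carbachol, in pH 7.4 buffer containing 50 mM LiCl, for 30 min. IP1 accumulation is quantified by the IP-One immunoassay.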
IMPase Li cell = IMPase inhibition in cells with lithium potentiation. 0.35% of 210,000 active. CHO-M1 cells, IP1 TR-FRET (IP-One), carbachol + lithium. Potency, µM (series often up to 59.4 µM), actives largely listed as inhibitors;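 further: IP1 builds up when IMPase is blocked and the TR-FRET signal falls; nearly all actives have a fitted effect of over 50% in size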
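Lithium-sensitised IP1 accumulation assay; M1-expressing CHO cells treated 30 min at 37C with compound. Competitive antibody detection by time-resolved FRET followed a 10 min room-temperature lysis step.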
HPGD inh = HPGD (human) dehydrogenase inhibition | purified HPGD, NADH fluorescence kinetic, PGE2 substrate | Potency, µM, usual class: inhibitors | 4.3% of 150,000 active | AID 894; active means well fitted inhibition curve with a large enough effect, not every such curve was filed as active; inconclusive means small, poorly fitted or top-dose-only effect, or another doubt; inactive means no such curve, though single readings can be large or run the other way
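NADH formation kinetics: reaction with 30 uM PGE2 and 1 mM NAD+ (final), 20 nM enzyme, Tris-HCl pH 8 with Tween 20, after 15 min compound preincubation at room temperature. Fluorescence change, last versus first of five reads.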
NPSR antag = neuropeptide S receptor (human) antagonism, cAMP; CHO-NPSR cells, cAMP TR-FRET, antagonist mode; Potency, µM (doses to about 38.3 µM), most hits filed as inhibitors; 1% of 220,000 active; further: nearly all actives have a fitted effect of over 50% in size
ALDH1A1 block = ALDH1A1 (human) enzyme inhibition | P00352 | 7.3% of 220,000 active | AID 1030 | Purified ALDH1A1, NADH fluorescence, propionaldehyde substrate | Potency, µM (series often up to 75.3 µM), actives largely listed as inhibitors; active means well fitted inhibition curve with a large enough effect, not every such curve was filed as active; inconclusive means small, poorly fitted or top-dose-only effect, or another doubt; inactive means no such curve, though single readings can be large or run the other way
ALOX12 inhib = inhibitors of human 12-lipoxygenase (ALOX12); purified 12-hLO, xylenol orange hydroperoxide absorbance; 0.12% of 150,000 active; Potency, µM (doses to about 57.1 µM), actives largely listed as inhibitors; further: nearly all actives have a fitted effect of over 55% in size
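Hydroperoxide output read as Fe(III)-xylenol orange absorbance, 573-to-405 nm ratio, after 30 min reaction with 40 uM arachidonic acid. Enzyme: 150 nM purified human 12hLO, 15 min compound preincubation; 25 mM Hepes pH 7.0, room temperature.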
A number is an active result; n = inactive; u = inconclusive; x = no result shown; [ ] = remark or other dose. Shown are actives, neighbours in structure and some others; about 8.9% of the full set was active somewhere. Unless noted, the call rests on the fitted dose curve; in most records, active means well fitted curve in the direction sought with a large enough effect; inconclusive means small, poorly fitted or top-dose-only effect, or another doubt; inactive means no such curve, though single readings can be large; an effect the other way counts as inactive or inconclusive.

SMILES	IMPase cell inh	IMPase Li cell	HPGD inh	NPSR antag	ALDH1A1 block	ALOX12 inhib
CCNc1ccc(Br)cc(C(=O)/C=C/c2ccc(Cl)cc2)c1=O	x	n	u	n	25µM	u
CCCn1nnnc1SCC(=O)Nc1sc(C)c(C)c1C#N	x	x	x	n	x	x
CCOC(=O)c1c(-c2ccc(C)cc2)csc1NC(=O)C1CCCO1 (stereo unspecified)	x	n	n	n	u	n
Cc1nc2c(C(=O)NCc3ccc4c(c3)OCO4)cnn2c(C)c1Cc1ccc(F)cc1Cl	n	n	u	10µM	u	n
CCOc1ccc(-n2c(-c3ccc(C)cc3)nc3c(cnn3-c3ccccc3)c2=O)cc1	n	x	x	x	x	x
O=c1c(Cc2ccc(Cl)cc2Cl)c(O)ccn1Cc1ccncc1	x	n	x	n	n	x
O=C(/C=C/C=C/c1ccc2c(c1)OCO2)N1CCCCC1	x	n	15.8µM	x	u	n
CCOC(=O)NC1(C(F)(F)F)NC(=O)N(Cc2ccco2)C1=O (stereo unspecified)	n	n	n	n	n	n
O=C(COc1ccc(Cl)cc1Cl)Nc1ccc2nc3n(c(=O)c2c1)CCCC3	n	n	10µM	n	u	n
O=C(c1cccs1)N(c1ccc(Cl)cc1)C1C=CS(=O)(=O)C1 (stereo unspecified)	x	n	x	n	n	x
Cc1ccc(S(=O)(=O)/C(C#N)=C/c2c(N3CCC(C(N)=O)CC3)nc3ccccn3c2=O)cc1	n	n	25µM	n	u	u
COc1ccc(/C=N/NC(N)=S)cc1OC(=O)c1ccccc1	n	n	25µM	n	n	n
N#Cc1ccc(CN2CC[C@@]3(CCCN(C(=O)c4cccc(F)c4)C3)C2)cc1	x	n	28µM	x	n	n
O=C(/C=C/c1ccccc1Cl)NC(=S)Nc1ccccc1C(=O)NC1CCCCC1	n	n	28µM	n	22µM	n
CCOc1ccc(CCNC(=O)CSc2nn(-c3ccc(C)c(Cl)c3)c(=S)s2)cc1OCC	u	10µM	n	n	28.2µM	n
C=CCNC(=S)NS(=O)(=O)c1cccs1	x	n	x	n	18µM	x
COC(=O)C1=C(C(=O)OC)SC2(S1)C(C(=O)OC)=C(C(=O)OC)SC1=C2c2cc(C)ccc2NC1(C)C	n	n	10µM	n	8.91µM	n
CC1CC(C)(C)NCc2ccccc21 (stereo unspecified)	u	x	x	n	0.56µM	n
CCn1c2ccccc2c2cc(NC(=O)CSc3nnc(C4CC4)n3Cc3ccco3)ccc21	n	n	u	n	18µM	n
CCN1C(=O)C2C(c3ccc(O)c(OC)c3)NC(C)(C(=O)OC)C2C1=O (stereo unspecified)	n	n	n	n[7.67 µM]	n	n
Brc1ccccc1-c1nnc(COc2ncnc3ccccc23)o1	x	x	x	n	x	x
COc1ccccc1CC(=O)NNC(=O)c1cccs1	x	n	x	n	n	x
O=C(C1CCN(S(=O)(=O)N2CCC3(CC2)OCCO3)CC1)N1CCOCC1	n	n	n	n	n	n
O=c1c2nccnc2[nH]c(=S)n1Cc1ccccc1	x	n	x	n	n	x
O=C(c1ccc2c(c1)OCCCO2)N1CCCCC1	x	x	x	n	x	x
SMILES	IMPase cell inh	IMPase Li cell	HPGD inh	NPSR antag	ALDH1A1 block	ALOX12 inhib
CC(C)Nc1nnc(SCC(=O)NCc2ccc3c(c2)OCO3)s1	x	n	x	n	18µM	x
Cc1cc(NCCO)nc(-n2nc(C)cc2C)n1	n	x	x	n	u	n
CC1C(=O)C(C)C(c2ccc3c(c2)OCO3)NC1c1ccc2c(c1)OCO2 (stereo unspecified)	n	x	x	u	n	n
C/C(NC1CCCC1)=C(/C#N)C(N)=O	n	n	n	n	n	n
CCCc1[nH][nH]c(=O)c1C(c1ccc(Br)cc1)C(C#N)C#N (stereo unspecified)	n	n	20µM	n	u	n
COc1ccc(S(=O)(=O)N2CCC(C(N)=O)(N3CCCCC3)CC2)cc1	n	n	n	n	17.8µM	n
N#C/C(=C\c1ccc[nH]1)C(=O)c1ccccc1	x	x	x	n	u	x
